# In PubChem BioAssay AID618 (Sanford-Burnham Center for Chemical Genomics, 2007):
# Out of some 87,000 compounds screened, about 540 (0.62%) were called active. Entries that show only a call come without a potency. The rule behind the calls is not given here. Many of the other results were omitted from the sample, so actives are more common in it than they were. Potency and affinity values are given separately.
# Test: MT1-MMP gene expression reporter suppression – cell-based, luciferase reporter, luminescence (AID 618);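 note: actives suppress MT1-MMP promoter-driven transcription so potencies describe inhibitors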
# Conditions: MT1-MMP promoter luciferase reporter cells
row,Compound,outcome
1,COc1ccc(OCc2ccc(C(=O)O)cc2)cc1,inactive
2,CCOC(=O)c1ccc(NC(=O)N2CCc3ccccc32)cc1,inactive
3,CC(CC(=O)O)CC(=O)Nc1ccccc1C(=O)O (configuration not stated),inactive
4,Cc1cnc(NC(=O)COc2ccccc2Cl)s1,active
5,Cc1cccc(NC(=O)c2cnc3ccccn3c2=O)c1,inactive
6,O=C(NNC(=O)c1ccccc1Br)c1ccc(SCC2CCCO2)c([N+](=O)[O-])c1 (configuration not stated),inactive
7,CCc1ccc(OCc2nc(-c3ccccn3)no2)c(Br)c1,active
8,COCc1nnc(NC(=O)c2sc3ccccc3c2Cl)s1,inactive
9,O=C(c1cc(-c2ccc(Cl)cc2)on1)N1CCOCC1,inactive
10,CC(=O)c1c(C(C)=O)c(C)n(-c2nc(-c3ccc(Br)cc3)c(C)s2)c1C,inactive
11,CCCNC(=O)c1ccc(-c2nc3ccccc3s2)s1,inactive
12,CC(C)(C)c1ccc(S(=O)(=O)NCc2ccc(C(=O)N3CCCC3)cc2)cc1,inactive
13,CCOC(=O)c1c(N)sc(C(=O)Nc2ccc3c(c2)OCO3)c1C,active
14,COc1cc2nc(C)sc2cc1SC,inactive
15,CCOC(=O)c1ccc(S(=O)(=O)N2CCN(CC3CC=CCC3)CC2)cc1 (configuration not stated),inactive
16,CS(=O)(=O)c1nc(-c2ccccc2)cc(C(F)(F)F)n1,active
17,N#C/C(=C\c1ccc[nH]1)Sc1nc2ccccc2s1,inactive
18,COC(=O)c1ccccc1NC(=O)C1CC=CCC1C(=O)O (configuration not stated),inactive
19,Cc1ccsc1C(=O)OCC(=O)c1cc(C)n(CC2CCCO2)c1C (configuration not stated),active
20,Cc1ccc(-n2nc(C)c3c(C)cc(=O)[nH]c32)cc1,inactive
21,CCCCn1nnc(NC(=O)c2ccc(-c3ccccc3)cc2)n1,inactive

row,Compound,outcome
1,O=C(NCc1cccs1)c1cc(-c2cccc(Cl)c2)on1,inactive
2,COc1cc(SC)ccc1C(=O)Nc1ccccc1,inactive
3,COc1cc(OC)cc(-c2nc3ccccc3s2)c1,inactive
4,Cc1nnc(SCC(=O)Nc2cc(C(F)(F)F)ccc2N2CCOCC2)o1,inactive
5,CCN(CC)S(=O)(=O)c1cccc(-c2nc3n(n2)Cc2ccccc2-3)c1,inactive
6,COc1ccc(-c2nc(-c3ccncc3)no2)cc1OC,inactive
7,Cn1c(=O)c2c(nc(SCCCC#N)n2Cc2c(F)cccc2Cl)n(C)c1=O,inactive
8,O=C(NCCN1CCOCC1)c1ccc2ccccc2n1,inactive
9,COc1ccc(-c2nn(C)c3sc(C(=O)NCc4ccco4)cc23)cc1OC,inactive
10,Cc1ccc2c(c1)c1c3n2CCN(C(=O)C2CC2)C3CCC1 (configuration not stated),inactive
11,CSC(=O)CC(=O)NC(=O)c1ccccc1,inactive
12,CCCNC(=O)c1oc2ccc3c(c2c1C)C(=O)CC(C)(C)O3,inactive
13,Cc1ccc(S(=O)(=O)N2C(=S)SCC2(C)C)cc1,inactive
14,COc1ccc(OCCSc2nnc3sc4ccccc4n23)cc1,inactive
15,c1c2c(cc3sc(N4CCOCC4)nc13)OCO2,inactive
16,CCOc1ccccc1C1CC(=O)Nc2cc3c(cc21)OCCO3 (configuration not stated),inactive
17,CCOc1ccc(NC(=O)c2ccncc2)cc1,inactive
18,CCOc1cccc2cc(-c3nnc(-c4ccccc4)o3)c(=O)oc12,inactive
19,CN(C)c1cccc(C(=O)n2cc(C(=O)c3cc(F)ccc3O)cn2)c1,inactive
20,O=C(CSc1nnc(-c2cccs2)o1)c1cccs1,inactive
21,O=C(CSc1nnc(COc2ccc(Cl)cc2)o1)N1CCN(c2ccccc2)CC1,inactive

row,Compound,outcome
1,COc1ccc(C(CNC(=O)c2ccc(-n3cnnn3)cc2)N2CCOCC2)cc1 (configuration not stated),inactive
2,C=CCNC(=O)c1ccc2nccnc2c1,inactive
3,CCOC(=O)CNC(=O)c1cc(-c2ccc3c(c2)OCCO3)oc1C,inactive
4,COc1ccc(C(=O)NCCCN2CCCC2=O)cc1,inactive
5,COc1cc2c(cc1NC(=O)CN1C(=O)NC3(CCc4ccccc43)C1=O)oc1ccccc12 (configuration not stated),inactive
6,N#CC1=C(N)Oc2c(ccc3cccnc23)C1c1cccnc1 (configuration not stated),inactive
7,Nc1ccc(Br)c2c1C(=O)c1ccccc1C2=O,inactive
8,Cc1csc2nc(CSc3nc4ccccc4o3)cn12,inactive
9,COc1ccc(OCc2cccc(C(=O)O)c2)cc1,active
10,CCOC(=O)c1oc2ccccc2c1CSc1nnnn1-c1ccc(C)cc1,inactive
11,O=C(CSC1=NCCS1)N1CCOCC1,inactive
12,COc1ccccc1NC(=O)c1ccc(COc2ccccc2OC)o1,inactive
13,Cc1nc2cc(NC(=O)N3c4ccccc4CC3C)ccc2n1C (configuration not stated),active
14,CC(C)(C)c1ccc(C(O)CCCN2CCC(C(O)(c3ccccc3)c3ccccc3)CC2)cc1 (configuration not stated),active
15,c1ccc2c(c1)c1c3n2CCNC3CCC1 (configuration not stated),inactive
16,C=COCCn1c(=N)n(CCC)c2ccccc21,inactive
17,Cc1ccc(S(=O)(=O)N(CC(=O)N2CCC(C(N)=O)CC2)Cc2ccc(F)cc2)cc1,inactive
18,COCCNC(=O)Nc1ccc2nc(C)sc2c1,inactive
19,O=C(c1cc(-c2ccccc2)on1)N1CCCC1,inactive
20,CCOc1ccc(OCc2cccc(C(=O)O)c2)cc1,active
